# Experimental data reported in PubChem BioAssay AID720650 (Broad Institute, 2013).
# Values without a mark were called inactive. Calls of active or inactive are those of the source. No rule for the calls is given here.
# Test: C difficile toxins, biochemical counterscreen, UDPG substrate absence, confirmatory dose response (AID 720650)
# Details: series mostly up to 19.5 µM
row,Structure (SMILES),AC50
1,Cc1c(CCCC(=O)O)sc(N)c1C(=O)c1cccc(C(F)(F)F)c1,inactive
2,COc1cc2oc3ccc(C#Cc4ccccn4)cc3c(=O)c2cc1OC,inactive
3,Cc1cccc(/C=C/c2onc(C)c2S(=O)(=O)N2CCC(C(=O)NC(C)(C)C)CC2)c1,inactive
4,N#Cc1ccc(C(=O)N/N=C/c2cn(CC(=O)O)c3ccccc23)c(F)c1,inactive
5,O=C(Nc1ccccc1F)N(Cc1ccc(F)cc1)Cc1nc2ccccc2c(=O)[nH]1,inactive
6,CC(=O)Nc1ccc(S(=O)(=O)N2CCCC(C(=O)O)C2)cc1 (centres undefined),inactive
7,CC1(C)Cc2nc(Cl)c(C#N)cc2CO1,> 39 µM
8,O=c1[nH]nc(-c2cc(-c3ccccc3)nc3ccccc23)o1,inactive
9,Nc1ccc(OC(=O)Nc2ccc(O)cc2)cc1,18.9 µM (active)
10,Cc1cccc(-n2c(=O)c3ccccc3n3c(=S)[nH]nc23)c1C,inactive
11,COc1ccc(CCNC(=O)CCCn2nc(C)n3ccnc3c2=O)cc1OC,inactive
12,CN1C(=O)c2cc(NC(=O)c3cccc(F)c3)ccc2OC[C@H]2O[C@H](CC(=O)NCC3CCCCC3)CC[C@@H]21,inactive
13,S=c1nc(-c2cccc(Cl)c2)[nH][nH]1,3.82 µM (active)
14,CN(C)c1ccc(/C=C/c2cccc[n+]2[O-])cc1,inactive
15,O=C1CSC(=Nc2ccc(O)cc2)N1,17.6 µM (active)
16,O=c1c2ccccc2oc2ccc(NCCCN3CCOCC3)cc12,inactive
17,Cc1cc(O)ccc1NC(=O)c1ccccc1,17.9 µM (active)
18,Nc1ccccc1-c1nc2ccncc2[nH]1,inactive
19,COc1ccc(C2=NS(=O)(=O)N(C)C(C(=O)NCc3ccc4c(c3)OCO4)=C2)cc1OC,inactive
20,O=C(COC(=O)c1ccc(F)cc1F)c1ccc[nH]1,inactive

row,Structure (SMILES),AC50
1,O=C(O)c1ccc2c(c1)N(Cc1cccc(F)c1)C(=O)CS2,inactive
2,CCN(CC)CCNc1ccc(C)c2sc3ccc(O)cc3c(=O)c12,5.7 µM (active)
3,S=C(NCCc1ccccc1)Nc1ncccn1,inactive
4,CC1(C)Cc2c(sc3ncn4c(=S)[nH]nc4c23)CO1,13.9 µM (active)
5,Cc1ccc(/C=C/c2onc(C)c2S(=O)(=O)N2CCC(C(=O)N3CCCCC3)CC2)cc1,inactive
6,Cc1cc(SCC(=O)N/N=C/c2ccco2)nc2ccccc12,> 39 µM
7,Cn1c(=O)c2c(nc(N3CCOCC3)n2CCSc2ncccn2)n(C)c1=O,inactive
8,Nc1ccc2c(c1)Nc1ccccc1CC2,9.36 µM (active)
9,O=C(CSc1nnc(-c2ccncc2)o1)N1CCCCCC1,inactive
10,COc1ccc(-c2ccc3c(c2)[C@H]2[C@H](CCN2C(=O)CN2CCOCC2)[C@@H](CO)N3)cc1,11 µM (active)
11,O=c1c2oc3nc4c(cc3c2ncn1CCCc1ccccc1)CCCC4,inactive
12,O=CN(c1ccccc1)c1ccc2ccccc2c1,inactive
13,CC(OC(=O)[C@@H](NC(=O)OCc1ccccc1)C(C)C)C(=O)Nc1ccc(N2CCOCC2)cc1 (some centres undefined),inactive
14,COc1cc(/C=N/n2c(-c3ccccc3)n[nH]c2=S)ccc1O,inactive
15,Cc1ccc(C2=NS(=O)(=O)N(C)C(C(=O)NC(C)c3ccccc3)=C2)cc1 (centres undefined),inactive
16,Cc1ccc(C)c2c1cc(C)c1nnc(SCC(=O)NCc3ccc4c(c3)OCO4)n12,13.1 µM (active)
17,CC(=O)NC(Cc1ccccc1)C(=O)Oc1ccc2ccccc2c1 (centres undefined),inactive
18,CNC(=O)C[C@@H]1CC[C@H]2[C@H](COc3ccc(NS(=O)(=O)c4ccccc4C)cc3C(=O)N2C)O1,inactive
19,CC(=O)N1CC[C@@H]2[C@@H](CO)Nc3ccc(-c4ccccc4)cc3[C@@H]21,11.5 µM (active)
